Results filed as inconclusive are left out. Calls of active or inactive are those of the source. Unless noted, the call rests on the fitted dose curve; in most records, active means well fitted curve in the direction sought with a large enough effect in the repeat runs; inconclusive means weak or mixed curves; inactive means no such curve, though single readings can be large; an effect the other way counts as inactive or inconclusive.

Assay [1] in a line: qHTS assay to identify aromatase inhibitors - cell viability counter screen (AID 743084).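 Further: cells stimulated with testosterone during compound exposure; nearly all actives have a fitted effect of over 55% in size.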
Assay [2] has as its target Aryl hydrocarbon receptor (Homo sapiens) (UniProt P35869). Description: qHTS assay to identify small molecule that activate the aryl hydrocarbon receptor (AhR) signaling pathway (AID 743085). Further: nearly all actives have a fitted effect of over 15% in size. Further: potency means the concentration at half of the fitted maximal effect.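 On activation: HG2L7.5c1 human HepG2 liver cells with stably integrated DRE-driven firefly reporter; series mostly up to about 70 µM.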 The method, boiled down: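 HepG2 cells stably carrying a 20-DRE firefly luciferase reporter (HG2L7.5c1) treated with compound for 24 hr at 37C. Luciferase read by ONE-Glo luminescence, with CellTiter-Fluor viability read first.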

A short description of assay [3]: qHTS assay to identify small molecule that activate the aryl hydrocarbon receptor (AhR) signaling pathway - cell viability counter screen (AID 743086). Further: series mostly up to about 70 µM; nearly all actives have a fitted effect of over 45% in size. The method, boiled down:
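HepG2-AhR-luc (HG2L7.5c1) cells, 4000/well, treated 24 h at 37 C with compound; viability measured as CellTiter-Fluor fluorescence after 30 min in the same wells as the luciferase read.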

Assay [4] concerns the target Peroxisome proliferator-activated receptor gamma (Homo sapiens) (UniProt P37231). Put plainly: qHTS assay to identify small molecule agonists of the peroxisome proliferator-activated receptor gamma (PPARg) signaling pathway (AID 743094; active means well fitted activation curve with a large enough effect in the signal ratio in the repeat runs, not every such curve was filed as active; the % refers to the signal ratio). In a few lines:
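GeneBLAzer PPARg UAS-bla HEK293H cells carrying a stably integrated beta-lactamase reporter were pre-incubated 5 h at 37C, then exposed to compounds in DMSO for 17 h at 37C; LiveBLAzer B/G FRET substrate was added for 1 h at room temperature and fluorescence read.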

Assay [5] in a line: qHTS assay to identify small molecule antagonists of the peroxisome proliferator-activated receptor gamma (PPARg) signaling pathway - cell viability counter screen (AID 743194). Further: nearly all actives have a fitted effect of over 55% in size. The settings on record: Potency: co-treated with 50 nM rosiglitazone. The method, boiled down: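 Cytotoxicity counter screen in PPARg-bla HEK293H cells, same wells as reporter assay. Compounds plus 50 nM rosiglitazone (final) for 17 h at 37 C, then viability read by CellTiter-Glo luminescence.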

The nature of assay [6]: qHTS assay for small molecule agonists of the antioxidant response element (ARE) signaling pathway - cell viability counter screen (AID 743203; calls by dose curve; further: nearly all actives have a fitted effect of over 55% in size). In a few lines: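 CellSensor ARE-bla HepG2 cells, 2,000 per well, rested 5 hrs at 37C/5% CO2, then exposed to compound in DMSO for 16 hrs; viability read as CellTiter-Glo luminescence after 30 min at room temperature, in the reporter wells.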

The nature of assay [7]: qHTS assay for small molecule activators of the heat shock response signaling pathway - cell viability counter screen (AID 743209). Further: nearly all actives have a fitted effect of over 50% in size. In a few lines: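 CellSensor HSE-bla HeLa cells, plated overnight at 37 C/5% CO2, were exposed to compounds in DMSO for 5 h at 37 C. Viability was then read in the same wells by CellTiter-Glo luminescence after 30 min at room temperature.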
Assay [8] can be described thus: qHTS assay for small molecule activators of the heat shock response signaling pathway (AID 743210; active means well fitted activation curve with a large enough effect in the signal ratio in the repeat runs, with a control signal flat, not every such curve was filed as active; the % refers to the signal ratio; further: series mostly up to about 63 µM). In a few lines: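 HSE-bla HeLa cells (beta-lactamase reporter under heat shock response elements), plated overnight, then exposed to compounds 5 h at 37 C; LiveBLAzer B/G FRET substrate added, 2.5 h at room temperature, fluorescence intensity read.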
Assay [9] can be described thus: qHTS assay to identify small molecule agonists of the peroxisome proliferator-activated receptor delta (PPARd) signaling pathway - cell viability counter screen (AID 743211). Further: nearly all actives have a fitted effect of over 55% in size. The method, boiled down: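 PPARd-bla HEK293H cells (3000/well) were pre-incubated 5 h at 37 C, then exposed to compound for 17 h at 37 C. After 2 h with LiveBLAzer substrate, CellTiter-Glo was added to the same wells; luminescence read after 30 min at room temperature.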

For assay [10], the target named is Peroxisome proliferator-activated receptor delta (Homo sapiens) (UniProt Q03181). Put plainly: qHTS assay to identify small molecule agonists of the peroxisome proliferator-activated receptor delta (PPARd) signaling pathway (AID 743212; calls by dose curve). In a few lines:
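GeneBLAzer UAS-bla HEK293H cells carrying a PPARδ construct were exposed to compounds at 37 °C. Beta-lactamase activity was read by FRET fluorescence after 2 h at room temperature with LiveBLAzer B/G substrate.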

A short description of assay [11]: qHTS assay to identify small molecule agonists of the farnesoid-X-receptor (FXR) signaling pathway - cell viability counter screen (AID 743218). Further: nearly all actives have a fitted effect of over 45% in size. In a few lines: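 FXR-UAS-bla HEK 293T cells, plated 5 h at 37 C, were exposed to compounds for 16 h at 37 C. CellTiter-Glo was then added to the same wells as the bla readout; luminescence read after 30 min at room temperature.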

Assay [12] is described as follows: qHTS assay to identify small molecule antagonists of the farnesoid-X-receptor (FXR) signaling pathway - cell viability counter screen (AID 743221; active means well fitted cell-killing curve with a large enough effect in the repeat runs, not every such curve was filed as active; further: nearly all actives have a fitted effect of over 50% in size). The method, boiled down:
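GeneBLAzer FXR-UAS-bla HEK 293T cells, compound plus chenodeoxycholic acid (50 uM final), 16 h at 37 C. CellTiter-Glo added to the same wells after the beta-lactamase read; luminescence read after 30 min at room temperature as viability.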

In assay [13] the target is Vitamin D3 receptor (Homo sapiens) (UniProt P11473). Put plainly: qHTS assay to identify small molecule agonists of the vitamin D receptor (VDR) signaling pathway (AID 743222; calls by dose curve). In a few lines: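 VDR-bla cells were plated 4 h at 37C/5% CO2, then exposed to compounds in DMSO for 16 h. After LiveBLAzer B/G FRET substrate addition and 2 h at room temperature, beta-lactamase reporter fluorescence was read.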

The target is the same in assay [14]. Description: qHTS assay to identify small molecule antagonists of the vitamin D receptor (VDR) signaling pathway (AID 743223; active means well fitted inhibition curve with a large enough effect in the signal ratio in the repeat runs, not every such curve was filed as active; the % refers to the signal ratio). In a few lines:
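VDR-bla cells were treated with compound plus 3 nM final 1alpha,25-dihydroxyvitamin D3 for 16 h at 37C. Beta-lactamase reporter read by B/G FRET substrate fluorescence after 2 h at room temperature. qHTS format.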

Assay [15] can be described thus: qHTS assay for small molecule agonists of the antioxidant response element (ARE) signaling pathway (AID 743202; active means well fitted activation curve with a large enough effect in the signal ratio in the repeat runs, not every such curve was filed as active; the % refers to the signal ratio; further: potency means the concentration at half of the fitted maximal effect). In a few lines:
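ARE-bla HepG2 cells (beta-lactamase reporter under the antioxidant response element), plated 5 hours, then exposed to compounds 16 hours at 37 C. LiveBLAzer B/G FRET substrate added for 2 hours at room temperature; fluorescence intensity read.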

A short description of assay [16]: qHTS assay to identify small molecule antagonists of the peroxisome proliferator-activated receptor delta (PPARd) signaling pathway - cell viability counter screen (AID 743213). Further: nearly all actives have a fitted effect of over 50% in size. The method, boiled down: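 HEK293H cells with the PPARd UAS-bla reporter, co-treated 17 h at 37 C with compounds and L165041 (300 nM final), were lysed with CellTiter-Glo. Luminescence indicated viable cell content.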

Assay [17] concerns the target Peroxisome proliferator-activated receptor delta (Homo sapiens) (UniProt Q03181). Put plainly: qHTS assay to identify small molecule antagonists of the peroxisome proliferator-activated receptor delta (PPARd) signaling pathway (AID 743215; active means well fitted inhibition curve with a large enough effect in the signal ratio in the repeat runs, not every such curve was filed as active; the % refers to the signal ratio;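 further: cells stimulated with agonist L165041 at 300 nM final during compound exposure; series mostly up to about 62 µM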). The method, boiled down:
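PPARd UAS-bla HEK293H cells were pre-incubated 5 h at 37 C, then given test compounds in DMSO plus agonist L165041 (300 nM final). After 17 h at 37 C, beta-lactamase FRET substrate was added; fluorescence read after 2 h at room temperature.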

Assay [18] addresses Peroxisome proliferator-activated receptor gamma (Homo sapiens) (UniProt P37231). Put plainly: qHTS assay to identify small molecule antagonists of the peroxisome proliferator-activated receptor gamma (PPARg) signaling pathway (AID 743191; calls by dose curve; further: series mostly up to about 63 µM; nearly all actives have a fitted effect of over 30% in size). In a few lines:
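GeneBLAzer PPARg UAS-bla HEK293H cells, 5 h post-plating, exposed to compounds 17 h at 37C. LiveBLAzer B/G FRET substrate added for 1 h at room temperature; beta-lactamase reporter read by fluorescence intensity.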

The target of assay [19] is Bile acid receptor (Homo sapiens) (UniProt Q96RI1). Description: qHTS assay to identify small molecule antagonists of the farnesoid-X-receptor (FXR) signaling pathway (AID 743217; active means well fitted inhibition curve with a large enough effect in the signal ratio in the repeat runs, not every such curve was filed as active; the % refers to the signal ratio). The method, boiled down:
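FXR-UAS-bla HEK 293T cells pre-incubated 5 h at 37 °C, then exposed to compounds with chenodeoxycholic acid (50 uM final) for 16 h at 37 °C. Beta-lactamase reporter read by LiveBLAzer B/G FRET substrate fluorescence after 2 h at room temperature.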

For assay [20] the target is unchanged. Description: qHTS assay to identify small molecule agonists of the farnesoid-X-receptor (FXR) signaling pathway (AID 743220; active means well fitted activation curve with a large enough effect in the signal ratio in the repeat runs, not every such curve was filed as active; the % refers to the signal ratio). In a few lines:
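Beta-lactamase reporter under UAS control in GeneBLAzer FXR HEK 293T cells (5000/well) measured with LiveBLAzer FRET substrate after 2 h at room temperature. Compound exposure lasted 16 h at 37C.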

Sequence of Bile acid receptor (Homo sapiens) (Q96RI1 whole entry, looked up): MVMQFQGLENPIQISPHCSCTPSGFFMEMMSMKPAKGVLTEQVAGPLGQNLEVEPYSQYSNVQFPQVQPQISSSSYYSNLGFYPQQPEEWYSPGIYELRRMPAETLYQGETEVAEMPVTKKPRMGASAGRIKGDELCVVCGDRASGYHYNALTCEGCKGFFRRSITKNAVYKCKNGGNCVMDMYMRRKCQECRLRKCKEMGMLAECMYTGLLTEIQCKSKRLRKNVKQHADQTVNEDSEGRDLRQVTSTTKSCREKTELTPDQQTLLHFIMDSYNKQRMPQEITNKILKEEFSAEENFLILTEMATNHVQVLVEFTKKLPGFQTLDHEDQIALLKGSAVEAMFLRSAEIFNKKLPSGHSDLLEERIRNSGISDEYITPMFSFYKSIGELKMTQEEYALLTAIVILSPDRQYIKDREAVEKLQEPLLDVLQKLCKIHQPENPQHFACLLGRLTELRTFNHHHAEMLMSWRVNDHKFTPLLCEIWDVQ
Sequence of Aryl hydrocarbon receptor (Homo sapiens) (P35869 whole entry, looked up): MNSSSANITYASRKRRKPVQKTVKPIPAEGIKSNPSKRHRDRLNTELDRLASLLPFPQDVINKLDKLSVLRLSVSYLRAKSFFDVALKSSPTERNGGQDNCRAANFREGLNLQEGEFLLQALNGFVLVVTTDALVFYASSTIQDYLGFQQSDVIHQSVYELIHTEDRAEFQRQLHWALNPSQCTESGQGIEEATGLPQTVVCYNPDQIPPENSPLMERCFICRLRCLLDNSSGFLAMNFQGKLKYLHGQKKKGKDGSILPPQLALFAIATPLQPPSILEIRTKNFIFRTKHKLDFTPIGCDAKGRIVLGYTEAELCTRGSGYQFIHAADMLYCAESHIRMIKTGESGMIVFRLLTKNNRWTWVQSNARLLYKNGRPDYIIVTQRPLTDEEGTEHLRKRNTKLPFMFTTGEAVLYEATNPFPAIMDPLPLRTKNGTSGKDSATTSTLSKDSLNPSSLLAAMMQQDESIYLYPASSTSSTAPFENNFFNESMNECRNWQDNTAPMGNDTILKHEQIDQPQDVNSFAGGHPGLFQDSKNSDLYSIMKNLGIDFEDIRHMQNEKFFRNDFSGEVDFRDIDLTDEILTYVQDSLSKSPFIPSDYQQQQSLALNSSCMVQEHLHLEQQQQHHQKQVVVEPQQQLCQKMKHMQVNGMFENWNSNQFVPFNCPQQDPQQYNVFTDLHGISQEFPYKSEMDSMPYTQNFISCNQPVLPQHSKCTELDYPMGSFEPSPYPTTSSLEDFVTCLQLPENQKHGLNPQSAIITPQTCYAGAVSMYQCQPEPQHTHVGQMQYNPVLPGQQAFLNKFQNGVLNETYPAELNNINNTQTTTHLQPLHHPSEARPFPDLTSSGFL
Sequence of Vitamin D3 receptor (Homo sapiens) (P11473 whole entry, looked up): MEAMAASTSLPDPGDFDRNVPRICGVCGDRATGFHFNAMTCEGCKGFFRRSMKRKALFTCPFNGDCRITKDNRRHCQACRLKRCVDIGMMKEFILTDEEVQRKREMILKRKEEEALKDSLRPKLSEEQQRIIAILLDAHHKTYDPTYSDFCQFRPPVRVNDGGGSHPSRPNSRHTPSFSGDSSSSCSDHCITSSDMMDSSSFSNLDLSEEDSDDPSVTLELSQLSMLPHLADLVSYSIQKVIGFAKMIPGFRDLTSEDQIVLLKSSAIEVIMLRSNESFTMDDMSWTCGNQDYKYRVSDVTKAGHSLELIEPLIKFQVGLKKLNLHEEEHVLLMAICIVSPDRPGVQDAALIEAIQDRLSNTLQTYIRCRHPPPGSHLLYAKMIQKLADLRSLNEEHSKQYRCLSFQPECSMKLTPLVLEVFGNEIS
Sequence of Peroxisome proliferator-activated receptor delta (Homo sapiens) (Q03181 whole entry, looked up): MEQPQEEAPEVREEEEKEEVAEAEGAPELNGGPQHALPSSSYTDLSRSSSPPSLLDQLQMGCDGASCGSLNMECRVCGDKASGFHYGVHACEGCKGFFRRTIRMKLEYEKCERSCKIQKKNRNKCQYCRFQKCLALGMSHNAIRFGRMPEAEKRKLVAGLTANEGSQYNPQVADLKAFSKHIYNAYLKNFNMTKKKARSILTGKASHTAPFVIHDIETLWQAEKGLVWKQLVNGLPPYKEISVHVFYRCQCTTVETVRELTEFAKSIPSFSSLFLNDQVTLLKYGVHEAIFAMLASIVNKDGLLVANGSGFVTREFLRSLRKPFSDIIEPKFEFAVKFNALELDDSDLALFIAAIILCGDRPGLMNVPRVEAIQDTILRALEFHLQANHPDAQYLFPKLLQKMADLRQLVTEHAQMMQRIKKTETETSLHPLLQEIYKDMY
Sequence of Peroxisome proliferator-activated receptor gamma (Homo sapiens) (P37231 whole entry, looked up): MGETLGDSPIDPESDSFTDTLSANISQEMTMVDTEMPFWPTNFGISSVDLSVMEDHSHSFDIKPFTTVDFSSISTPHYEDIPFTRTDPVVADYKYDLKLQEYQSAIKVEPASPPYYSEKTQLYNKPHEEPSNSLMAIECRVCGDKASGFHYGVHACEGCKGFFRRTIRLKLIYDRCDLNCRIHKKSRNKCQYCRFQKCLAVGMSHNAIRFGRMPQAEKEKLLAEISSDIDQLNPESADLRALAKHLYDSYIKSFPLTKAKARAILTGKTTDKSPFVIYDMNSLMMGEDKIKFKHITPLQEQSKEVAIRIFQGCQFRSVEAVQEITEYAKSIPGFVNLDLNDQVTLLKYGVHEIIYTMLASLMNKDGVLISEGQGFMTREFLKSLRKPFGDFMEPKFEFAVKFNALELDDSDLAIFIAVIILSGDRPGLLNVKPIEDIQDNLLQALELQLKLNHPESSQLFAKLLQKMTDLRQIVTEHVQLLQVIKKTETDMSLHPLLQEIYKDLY

With `CSc1nc(N=[N+]=[N-])nc(NC(C)C)n1`, the Potency result in assay [1], in assay [2], in assay [5], in [6], in assay [7] and in assay [9] was “inactive” throughout. In addition, the Potency result in assay [11] was “inactive”. For the same molecule, the molecule was called inactive in assay [3], in assay [4], in assay [8], in [10], in [12] and in assay [13]. Moreover, the molecule was classed as inactive in [14].
As to `CCN(Cc1ccc(Cl)nc1)/C(=C/[N+](=O)[O-])NC`, the Potency result in [1], in assay [2], in assay [5], in assay [15], in assay [6] and in assay [7] was “inactive” each time. For the same molecule, the Potency entry in [9] and in [11] was “inactive” in each case. The result in assay [3], in assay [4], in assay [8], in [10], in [16] and in [17] was inactive. The call in assay [12], in [13] and in assay [14] was inactive.
Regarding `COC(=O)c1ccccc1S(=O)(=O)NC(=O)N(C)c1nc(C)nc(OC)n1`, the Potency entry in assay [1], in assay [2], in assay [18], in assay [15], in assay [6] and in assay [7] was “inactive” each time. Also, the Potency result in assay [9], in [19] and in [11] was “inactive” each time. Moreover, the outcome in assay [3], in [4], in assay [8], in [16], in assay [17] and in [20] was inactive. Moreover, in assay [12], the molecule was called inactive.
With `CC1(C)CON(Cc2ccccc2Cl)C1=O`, the Potency result in [1], in assay [2], in assay [18], in [5], in assay [6] and in [7] was “inactive” throughout. The Potency entry in assay [9] and in assay [11] was “inactive” each time. Further, the molecule was classed as inactive in assay [3], in assay [8], in assay [10], in [16], in [17] and in [12]. Also, the molecule was called inactive in assay [13] and in assay [14].
With `CCOP(=S)(OCC)SCSc1ccc(Cl)cc1`, the Potency entry in [1], in assay [2], in assay [5], in [6], in assay [7] and in assay [9] was “inactive” throughout. Moreover, the Potency entry in [19] and in assay [11] was “inactive” in each case. The result in [3], in assay [8], in assay [16], in assay [17], in assay [12] and in assay [13] was inactive.
Consider `O=C(Nc1ccccc1)c1ccccc1I`, for which the Potency result in assay [1], in assay [5], in assay [6], in assay [7], in assay [9] and in [11] was “inactive” throughout. The Potency in [2] is 48.6 µM (active); in [15], 21.7 µM (active). For the same molecule, the molecule was called inactive in assay [3], in assay [8], in assay [16] and in assay [12].
`COC(C)(C)C`: the Potency entry in assay [1], in assay [2], in assay [5], in assay [15], in [6] and in assay [7] was “inactive” each time. Moreover, the Potency entry in [9] and in assay [11] was “inactive” in each case. Besides, the molecule was classed as inactive in [3], in assay [8], in [10], in [12], in assay [13] and in assay [14].
Consider `CCOC(=O)N(C)C(=O)CSP(=S)(OCC)OCC`, for which the Potency result in assay [1], in assay [18], in assay [5], in assay [6], in [7] and in assay [11] was “inactive” in each case. In assay [2], the Potency was 15.4 µM (active). Further, the result in [3], in [8], in assay [10], in assay [16], in assay [20] and in [12] was inactive. Moreover, the outcome in assay [13] was inactive.
As to `COc1cc(OC)nc(Oc2cccc(Oc3nc(OC)cc(OC)n3)c2C(=O)O)n1`, the Potency entry in assay [1], in assay [2], in assay [18], in assay [5], in [15] and in [7] was “inactive” throughout. Moreover, the Potency entry in assay [9] and in assay [11] was “inactive” each time. The molecule was called inactive in [3], in assay [8], in assay [10], in assay [17], in [12] and in assay [14].
`CCOP(=O)(N=C1SCCS1)OCC`: the Potency entry in assay [1], in assay [2], in assay [18], in [5], in assay [15] and in [6] was “inactive” each time. For the same molecule, the Potency entry in [7], in [9] and in assay [11] was “inactive” in each case. The outcome in assay [3], in [8], in assay [16], in assay [17] and in [12] was inactive.
Take `CCC1(c2ccccc2)C(=O)NC(=O)NC1=O`: the Potency result in assay [1], in [2], in assay [18], in assay [5], in [15] and in [6] was “inactive” each time. Also, the Potency entry in assay [7], in assay [9] and in assay [11] was “inactive” in each case. In addition, the result in assay [3], in assay [8], in [10], in assay [16], in assay [17] and in assay [12] was inactive. The result in assay [13] and in assay [14] was inactive.
Take `C[C@]12CC[C@H]3[C@@H](CC=C4C[C@@H](O)CC[C@@]43C)[C@@H]1CC[C@@H]2O`: the Potency result in assay [1], in [2], in [5], in [15], in assay [6] and in assay [7] was “inactive” each time. Besides, the Potency result in [9] and in assay [11] was “inactive” throughout. Also, the outcome in assay [3], in assay [16], in assay [12], in [13] and in assay [14] was inactive.

These data come from PubChem BioAssay (Tox21).
